Gli-Sufu antag – blocks Gli-Sufu signaling in a luciferase reporter. inhibition, % at 5 µM. hit rate 0.74% among 340,000. Sufu-KO-LIGHT fibroblasts, Gli luciferase reporter luminescence. AID 588413;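 active = inhibition above about 55%, limit read from the data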
697 NFkB inh – inhibitors of the PMA/ionomycin-induced NF-kB reporter in 697 B cells | 697 B-cell NF-kB luciferase reporter, 16 h | inhibition, % at 4 µM | hit rate 0.33% among 330,000 | AID 435022; in the data active = inhibition above about 35%
aSyn UTR inh – 5' untranslated region of α-synuclein, MLPCN primary screen; alpha-synuclein 5'UTR reporter, inhibitor activity; inhibition, % (tested at 7.5 µM); AID 1813; hit rate 0.82% among 300,000; in the data active = inhibition above about 60%;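 also: H4 neuroglioblastoma cells stably carrying SNCA 5'UTR luciferase fusion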
KLF5 inh – inhibitors of KLF5 expression; AID 1700; hit rate 0.23% among 290,000; DLD-1 KLF5 promoter-luciferase reporter, luminescence; inhibition, % at 5 µM;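 active = inhibition above a per-plate limit of that plate's mean compound inhibition plus 3 SD, cut at about 60% in these data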;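 also: higher means less KLF5 promoter-driven luciferase light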
Jurkat NFkB inh – lowers PMA/ionomycin-induced NF-kB signal in Jurkat cells; hit rate 0.53% among 330,000; PMA/ionomycin-induced NF-kB luciferase reporter, luminescence; inhibition, % at 4 µM; in the data active = inhibition above about 50%
Mdm2 MdmX PPI – disrupts the human Mdm2-MdmX interaction; SaOS-2 split-luciferase Mdm2/MdmX complementation, luminescence; inhibition, % at 8 µM; hit rate 3% among 330,000; AID 485346; O15151+Q00987;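 active = inhibition of at least 50% at 8 µM in the primary screen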
Target sequence (O15151 whole entry, looked up): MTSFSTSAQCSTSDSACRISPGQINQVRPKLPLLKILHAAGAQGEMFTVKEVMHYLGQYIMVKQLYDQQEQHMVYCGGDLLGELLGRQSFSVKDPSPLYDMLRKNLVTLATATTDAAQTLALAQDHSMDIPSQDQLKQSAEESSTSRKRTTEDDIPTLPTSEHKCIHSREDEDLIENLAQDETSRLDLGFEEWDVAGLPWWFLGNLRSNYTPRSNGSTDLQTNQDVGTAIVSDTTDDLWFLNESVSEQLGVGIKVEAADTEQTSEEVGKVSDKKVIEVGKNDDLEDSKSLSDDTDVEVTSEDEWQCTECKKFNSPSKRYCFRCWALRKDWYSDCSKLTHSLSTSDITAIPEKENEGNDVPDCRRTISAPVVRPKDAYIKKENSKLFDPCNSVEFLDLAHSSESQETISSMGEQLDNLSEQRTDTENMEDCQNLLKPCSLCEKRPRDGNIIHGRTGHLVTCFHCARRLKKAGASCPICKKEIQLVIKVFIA
Target sequence (Q00987 whole entry, looked up): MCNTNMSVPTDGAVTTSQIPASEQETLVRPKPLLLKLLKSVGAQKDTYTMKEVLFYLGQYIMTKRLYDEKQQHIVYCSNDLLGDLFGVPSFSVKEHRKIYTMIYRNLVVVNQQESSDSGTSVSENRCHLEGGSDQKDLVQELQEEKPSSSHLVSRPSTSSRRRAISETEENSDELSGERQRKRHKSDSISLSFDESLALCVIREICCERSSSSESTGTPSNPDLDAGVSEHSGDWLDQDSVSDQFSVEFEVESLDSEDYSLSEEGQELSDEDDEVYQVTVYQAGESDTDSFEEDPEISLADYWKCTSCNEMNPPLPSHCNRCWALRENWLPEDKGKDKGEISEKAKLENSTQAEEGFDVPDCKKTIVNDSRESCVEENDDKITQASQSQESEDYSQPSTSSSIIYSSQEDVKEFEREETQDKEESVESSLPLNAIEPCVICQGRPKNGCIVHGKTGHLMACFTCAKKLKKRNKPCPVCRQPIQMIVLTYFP
Mdm2 MdmX conf – human Mdm2/MdmX binding inhibition, confirmed. shares compounds with Mdm2 MdmX PPI. luminescent assay. inhibition, % at 8 µM. hit rate 55% among 10,000. AID 489028; in the data active = inhibition above about 40%
Full FLuc ctr – inhibits full-length luciferase, flagging false Mdm2/MdmX hits; shares compounds with Mdm2 MdmX PPI; SaOS-2 full-length luciferase counterscreen, luminescence; inhibition, % at 8 µM; hit rate 77% among 6,200;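 active = mean inhibition at 8 µM reaching about 37%, which flags the compound as non-specific, limit read from the data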;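 also: p53-null SaOS-2 cells with luciferase driven by a doxycycline-inducible promoter; compound on cells about two nights before reading with doxycycline added after day one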
Of the large screens only hits and unclear results are named; the others gave an inactive call (follow-up assays come after a bar, where shown). Sampled rows, rich in hits. Any-hit rate of the full collection: about 4.1%.

O=C1/C(=C/c2ccccc2F)SC(=S)N1CC(=O)N1CCCCC1c1cccnc1 (stereo not given)	Mdm2 MdmX PPI 79 | Mdm2 MdmX conf 41 | Full FLuc ctr inactive
Cc1ccc(N(CCC#N)C(=O)COC(=O)c2ccccn2)cc1	none
CC1(C)CC(=O)C2=C(C1)NC1=C(C(=O)c3ccccc31)C2c1ccc(Cl)cc1 (stereo not given)	Mdm2 MdmX PPI 58 | Mdm2 MdmX conf inactive
Cn1cnnc1SCC(=O)NC1CCCN(Cc2ccccc2F)C1 (stereo not given)	none
Cc1ccn2c(Nc3ccccc3)c(-c3ccccn3)nc2c1	Mdm2 MdmX PPI 81 | Mdm2 MdmX conf 83 | Full FLuc ctr inactive
CC(C)(C)OC(=O)NCc1ccc(NC(=O)c2nc[nH]c2C(=O)NCCCCNC(=O)c2[nH]cnc2C(=O)Nc2ccc(CNC(=O)OC(C)(C)C)cc2)cc1	Mdm2 MdmX PPI 96 (no result: aSyn UTR inh, KLF5 inh) | Mdm2 MdmX conf inactive
CCN1CCN(c2cc(-c3ccccc3)nc3cc(-c4cccc(F)c4)nn23)CC1	Mdm2 MdmX PPI 68 | Mdm2 MdmX conf inactive
COc1cc(/C=N\NC(=O)c2ccc(-c3ccccc3)cc2)ccc1OCC(N)=O	Mdm2 MdmX PPI 50.2 | Mdm2 MdmX conf inactive
C/C(=N/Nc1ccccc1[N+](=O)[O-])c1ccc(C)c([N+](=O)[O-])c1	Mdm2 MdmX PPI 70 | Mdm2 MdmX conf inactive
COc1cc(-c2nc(-c3ccc4c(c3)-c3ccccc3S4(=O)=O)c(-c3ccccc3)[nH]2)cc(OC)c1O	Mdm2 MdmX PPI 76.6 | Mdm2 MdmX conf 66.7 | Full FLuc ctr 78.8
O=[N+]([O-])c1ccc(S(=O)(=O)CC(CN2CCCCC2)N2CCCCC2)cc1 (stereo not given)	Mdm2 MdmX PPI 100 | Mdm2 MdmX conf 94 | Full FLuc ctr 51
CC(O)CNC(=O)Cc1cc(=O)[nH]c(=O)[nH]1 (stereo not given)	none
COC(=O)c1ccc(CNC(=O)c2ccc3c(c2)S(=O)(=O)N=C2CCCCCN23)cc1	none (no result: aSyn UTR inh, KLF5 inh)
Cc1ccc(C(=O)N/N=C\c2ccccc2[N+](=O)[O-])cn1	none (no result: 697 NFkB inh, Jurkat NFkB inh, Mdm2 MdmX PPI)
Nc1nnnn1/N=C/c1cc(Cl)cc(Cl)c1OCc1ccc(Cl)cc1Cl	Mdm2 MdmX PPI 81 | Mdm2 MdmX conf inactive
N/C(CCS(=O)(=O)c1ccc(Cl)cc1)=N\OC(=O)c1ccccc1Cl	Mdm2 MdmX PPI 92 | Mdm2 MdmX conf 87 | Full FLuc ctr 50
CCOC(=O)c1ccc(NC(=O)Cn2ncc(Cl)c(Cl)c2=O)cc1	Mdm2 MdmX PPI 89 | Mdm2 MdmX conf 100 | Full FLuc ctr 51
Cc1cccc(CC(Cc2nc3ccccc3[nH]2)c2nc3ccccc3[nH]2)c1 (stereo not given)	Mdm2 MdmX PPI 75 | Mdm2 MdmX conf inactive
CCOc1ccccc1CNCCNC(=O)c1nonc1N	none
COc1ccc(CCNCC(O)Cn2c3ccccc3c3ccccc32)cc1OC (stereo not given)	aSyn UTR inh 120, Mdm2 MdmX PPI 92 | Mdm2 MdmX conf inactive | Full FLuc ctr 55
Cc1ccc2nc(NC(=O)C3CCN(S(=O)(=O)c4cccc5nsnc45)CC3)sc2c1	Mdm2 MdmX PPI 55 | Mdm2 MdmX conf inactive
CC(C)(C)OC(=O)NCCCC[C@H](NC(=O)c1[nH]cnc1C(=O)Nc1ccc(CNC(=O)OC(C)(C)C)cc1)C(=O)OC(C)(C)C	Mdm2 MdmX PPI 87 (no result: aSyn UTR inh, KLF5 inh) | Mdm2 MdmX conf 47 | Full FLuc ctr 75
CCCN(CCC)CC(=O)Nc1cccc2c1OCO2	none
CCS(=O)(=O)Nc1ccc(C2=NN(C(=O)c3ccco3)C(c3ccco3)C2)cc1 (stereo not given)	Mdm2 MdmX PPI 53.1 (no result: KLF5 inh) | Mdm2 MdmX conf 74.2 | Full FLuc ctr 56.1
Cc1ccsc1C(=O)Nc1ccc(S(=O)(=O)N2CCOCC2)cc1	none (no result: aSyn UTR inh, KLF5 inh)
CC1CCN(CC(O)CN2c3ccccc3Sc3ccccc32)CC1 (stereo not given)	Mdm2 MdmX PPI 53.9 | Mdm2 MdmX conf inactive
O=C(COc1cc(F)ccc1[N+](=O)[O-])NCCCc1ccccc1	none
Cc1noc(C)c1NC(=O)N(C)C[C@@H]1Oc2ccc(NC(=O)C3CCCCC3)cc2C(=O)N([C@@H](C)CO)C[C@H]1C	none (no result: aSyn UTR inh, KLF5 inh)
Cc1cc(C(F)(F)F)nc(SCC(=O)Nc2c(C)n(C)n(-c3ccccc3)c2=O)n1	none
COc1ccccc1Nc1nc(-c2ccccc2)nc2ccccc12	none
Cc1ccccc1/C(N)=N/OC(=O)c1cccs1	none
N=c1c(C(=O)NCC2CCCO2)cc2c(=O)n3ccccc3nc2n1Cc1ccccc1 (stereo not given)	none
O=C(OCC(=O)N1CCCC1=O)c1nc(Cl)c(Cl)c(Cl)c1Cl	Mdm2 MdmX PPI 77.3 | Mdm2 MdmX conf inactive
COc1ccc2cc(C(=O)NCCc3ccccc3)[nH]c2c1	none
O=C(O)CCCN1C(=O)C2C3C=CC(C2C1=O)C1C(=O)N(CCCC(=O)O)C(=O)C31 (stereo not given)	none
Cc1cc(Br)ccc1NC(=O)CNC(=O)Cn1ncc(Cl)c(Cl)c1=O	aSyn UTR inh 63, Mdm2 MdmX PPI 97 | Mdm2 MdmX conf 99 | Full FLuc ctr 48
CCC/C(=N/Nc1ccc(Cl)cc1)c1cnnc(-c2ccccc2)n1	none
O=c1c2ccccc2nc(CSc2nnnn2-c2ccccc2)n1-c1ccccc1Cl	Mdm2 MdmX PPI 68.2 | Mdm2 MdmX conf 43.2 | Full FLuc ctr 63.9
CC(=O)c1ccccc1OCC(O)CN1CCN(CCN2C(=O)c3cccc4cccc(c34)C2=O)CC1 (stereo not given)	none
COCCNC(=O)c1cc2c(=O)n3cccc(C)c3nc2n1C	none (no result: KLF5 inh)
CCC1CCc2sc(C(=O)NCC(c3ccc(OC)cc3)N3CCCC3)cc2C1 (stereo not given)	Mdm2 MdmX PPI 50 (no result: KLF5 inh) | Mdm2 MdmX conf inactive
O=C(O)/C=C/c1cnc2ccccc2n1	none
Cn1nc(-c2ccccc2)c(C(O)c2ccc(Cl)cc2)c1Cl (stereo not given)	none
COc1cccc(C(=O)Nc2ccc(F)cc2F)c1	none
CN(C)CCOc1ccc(-c2c(-c3ccsc3)sc3ccccc23)cc1	Mdm2 MdmX PPI 93 (no result: aSyn UTR inh, KLF5 inh) | Mdm2 MdmX conf inactive
Clc1ccc(-n2ncc3c(N4CCCC4)ncnc32)cc1	aSyn UTR inh 92, Mdm2 MdmX PPI 51 | Mdm2 MdmX conf 66 | Full FLuc ctr 168
CC(C)(C)OC(=O)NCCCCCNC(=O)c1[nH]cnc1C(=O)Nc1ccc(Cl)cc1	Mdm2 MdmX PPI 64 (no result: aSyn UTR inh, KLF5 inh) | Mdm2 MdmX conf inactive | Full FLuc ctr 59
COCCn1c(SCC(=O)Nc2ccc(C(N)=O)cc2)nc2c([nH]c3ccccc32)c1=O	Mdm2 MdmX PPI 74 | Mdm2 MdmX conf inactive | Full FLuc ctr 52
O=C(Nc1cccc(Cl)c1)Nc1ccc(Br)cc1F	Mdm2 MdmX PPI 82 | Mdm2 MdmX conf 80 | Full FLuc ctr 55
CCN(C[C@H]1N[C@@](Cc2ccccc2)(C(=O)OC)[C@H]2C(=O)N(Cc3ccccc3)C(=O)[C@@H]12)C(=O)Nc1ccc(C)cc1	Mdm2 MdmX PPI 54.2 (no result: aSyn UTR inh, KLF5 inh) | Mdm2 MdmX conf 51.1 | Full FLuc ctr 73.7

Bioassay records: PubChem, several laboratories
